Test results taken from paper PMC11006913.
Numbering of substitutions follows the chain as printed.

Legend:
Assay in all cases: PBM; 200 nM protein, PBS
Conditions in all cases: dsDNA, one strand shown
[1] = target: T1, NKX2-6 (Homo sapiens, UniProt A6NCS4 118-204)
T1 sequence: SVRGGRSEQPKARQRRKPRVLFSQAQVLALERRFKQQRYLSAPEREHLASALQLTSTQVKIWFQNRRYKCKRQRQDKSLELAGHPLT

[2] = target: T2, NKX2-6 (Homo sapiens, UniProt A6NCS4 118-204, F151L)
T2 sequence: T1 sequence with F34L

[3] = target: NKX3-2 (Homo sapiens, UniProt P78367 192-278, P234S)
[4] = target: NKX3-2 (Homo sapiens, UniProt P78367 192-278)
[5] = target: T3, PAX4 (Homo sapiens, UniProt O43316 9-242, R200Q)
T3 sequence: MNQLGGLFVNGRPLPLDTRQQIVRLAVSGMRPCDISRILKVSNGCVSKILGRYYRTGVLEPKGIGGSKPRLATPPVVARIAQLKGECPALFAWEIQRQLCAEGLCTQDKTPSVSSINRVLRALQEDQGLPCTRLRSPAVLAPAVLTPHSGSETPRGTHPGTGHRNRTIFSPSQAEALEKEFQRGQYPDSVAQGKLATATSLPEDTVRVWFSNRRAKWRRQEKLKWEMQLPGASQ

[6] = target: T4, PAX4 (Homo sapiens, UniProt O43316 9-242, F177Y)
T4 sequence: T3 sequence with F169Y, Q192R

[7] = target: T5, PAX4 (Homo sapiens, UniProt O43316 9-242, R227W)
T5 sequence: T3 sequence with Q192R, R219W

[8] = target: PITX2 (Homo sapiens, UniProt Q99697 72-157)

Chain of NKX3-2 (Homo sapiens, UniProt P78367 192-278) (P78367 192-278): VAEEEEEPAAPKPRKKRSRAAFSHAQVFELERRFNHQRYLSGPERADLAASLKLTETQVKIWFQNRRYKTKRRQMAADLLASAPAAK
Chain of NKX3-2 (Homo sapiens, UniProt P78367 192-278, P234S) (P78367 192-278 P234S): as the sequence (P78367 192-278) above, with P43S counted along it

Q: How did the binding signal [1] turn out when ATCCCAGG was run?
A: The binding signal was 9.47 upbm affinity estimate (log intensity, higher = more binding, comparable within an allelic series).

Q: What about the binding signal [2] of the same sequence?
A: The binding signal was 9.43 upbm affinity estimate (log intensity, higher = more binding, comparable within an allelic series).

Q: Which binding signal [1] does the source give for GGGCGGCA here?
A: The binding signal was 9.62 upbm affinity estimate (log intensity, higher = more binding, comparable within an allelic series).

Q: What about the binding signal [2] of the same sequence?
A: Its binding signal is 9.36 upbm affinity estimate (log intensity, higher = more binding, comparable within an allelic series).

Q: How did the binding signal [1] turn out when AGTTGCTG was run?
A: The binding signal was 9.45 upbm affinity estimate (log intensity, higher = more binding, comparable within an allelic series).

Q: And the binding signal [2]?
A: Its binding signal is 9.39 upbm affinity estimate (log intensity, higher = more binding, comparable within an allelic series).

Q: What about the binding signal [3] of the same sequence?
A: Its binding signal is 10.7 upbm affinity estimate (log intensity, higher = more binding, comparable within an allelic series).

Q: What about the binding signal [4] of the same sequence?
A: The binding signal was 10.6 upbm affinity estimate (log intensity, higher = more binding, comparable within an allelic series).

Q: For CCTTAATC, which binding signal [1] is on record?
A: The binding signal was 11.3 upbm affinity estimate (log intensity, higher = more binding, comparable within an allelic series).

Q: What about the binding signal [2] of the same sequence?
A: Its binding signal is 9.82 upbm affinity estimate (log intensity, higher = more binding, comparable within an allelic series).

Q: With GGCCCGTA as the sequence, how does the binding signal [1] read?
A: Its binding signal is 9.15 upbm affinity estimate (log intensity, higher = more binding, comparable within an allelic series).

Q: What about the binding signal [2] of the same sequence?
A: The binding signal was 9.45 upbm affinity estimate (log intensity, higher = more binding, comparable within an allelic series).

Q: For CAGCCGTC, which binding signal [1] is on record?
A: Its binding signal is 9.5 upbm affinity estimate (log intensity, higher = more binding, comparable within an allelic series).

Q: What about the binding signal [2] of the same sequence?
A: Its binding signal is 9.26 upbm affinity estimate (log intensity, higher = more binding, comparable within an allelic series).

Q: With GTAAATTA as the sequence, how does the binding signal [5] read?
A: Its binding signal is 11.9 upbm affinity estimate (log intensity, higher = more binding, comparable within an allelic series).

Q: And the binding signal [6]?
A: Its binding signal is 11 upbm affinity estimate (log intensity, higher = more binding, comparable within an allelic series).

Q: How did the binding signal [1] turn out when CAGGGTCG was run?
A: Its binding signal is 9.43 upbm affinity estimate (log intensity, higher = more binding, comparable within an allelic series).

Q: And the binding signal [2]?
A: Its binding signal is 9.26 upbm affinity estimate (log intensity, higher = more binding, comparable within an allelic series).

Q: Which results are given for ACCAGAGC?
A: binding signal [1]: 9.39 upbm affinity estimate (log intensity, higher = more binding, comparable within an allelic series); binding signal [2]: 9.5 upbm affinity estimate (log intensity, higher = more binding, comparable within an allelic series)

Q: Which results are given for CAGTCTGC?
A: binding signal [1]: 9.37 upbm affinity estimate (log intensity, higher = more binding, comparable within an allelic series); binding signal [2]: 9.38 upbm affinity estimate (log intensity, higher = more binding, comparable within an allelic series)

Q: GAAATTAA was tested. Which binding signal [5] did it give?
A: The binding signal was 11.9 upbm affinity estimate (log intensity, higher = more binding, comparable within an allelic series).

Q: And the binding signal [6]?
A: The binding signal was 10.9 upbm affinity estimate (log intensity, higher = more binding, comparable within an allelic series).

Q: And the binding signal [7]?
A: Its binding signal is 10.9 upbm affinity estimate (log intensity, higher = more binding, comparable within an allelic series).

Q: For CGTTTGCC, which binding signal [1] is on record?
A: Its binding signal is 9.35 upbm affinity estimate (log intensity, higher = more binding, comparable within an allelic series).

Q: And the binding signal [2]?
A: The binding signal was 9.53 upbm affinity estimate (log intensity, higher = more binding, comparable within an allelic series).

Q: Which binding signal [1] does the source give for CCGTAGCA here?
A: The binding signal was 9.41 upbm affinity estimate (log intensity, higher = more binding, comparable within an allelic series).

Q: And the binding signal [2]?
A: The binding signal was 9.46 upbm affinity estimate (log intensity, higher = more binding, comparable within an allelic series).

Q: Which results are given for CACCGCGC?
A: binding signal [1]: 8.99 upbm affinity estimate (log intensity, higher = more binding, comparable within an allelic series); binding signal [2]: 9.25 upbm affinity estimate (log intensity, higher = more binding, comparable within an allelic series)

Q: Which binding signal [8] does the source give for ATTATCAC here?
A: The binding signal was 10.2 upbm affinity estimate (log intensity, higher = more binding, comparable within an allelic series).

Q: What does the source list for GGAAAGTA?
A: binding signal [1]: 11.2 upbm affinity estimate (log intensity, higher = more binding, comparable within an allelic series); binding signal [2]: 9.87 upbm affinity estimate (log intensity, higher = more binding, comparable within an allelic series)

Q: For AGACGGCC, which binding signal [1] is on record?
A: The binding signal was 9.28 upbm affinity estimate (log intensity, higher = more binding, comparable within an allelic series).

Q: What about the binding signal [2] of the same sequence?
A: The binding signal was 9.16 upbm affinity estimate (log intensity, higher = more binding, comparable within an allelic series).

Q: How did the binding signal [1] turn out when CACACGGA was run?
A: The binding signal was 9.29 upbm affinity estimate (log intensity, higher = more binding, comparable within an allelic series).

Q: And the binding signal [2]?
A: Its binding signal is 9.43 upbm affinity estimate (log intensity, higher = more binding, comparable within an allelic series).

Q: How did the binding signal [1] turn out when AAAGAGGG was run?
A: The binding signal was 11.6 upbm affinity estimate (log intensity, higher = more binding, comparable within an allelic series).

Q: What about the binding signal [2] of the same sequence?
A: Its binding signal is 9.79 upbm affinity estimate (log intensity, higher = more binding, comparable within an allelic series).

Q: Which binding signal [1] does the source give for CCGGGAAC here?
A: The binding signal was 9.33 upbm affinity estimate (log intensity, higher = more binding, comparable within an allelic series).

Q: And the binding signal [2]?
A: Its binding signal is 9.31 upbm affinity estimate (log intensity, higher = more binding, comparable within an allelic series).

Q: What about the binding signal [3] of the same sequence?
A: Its binding signal is 10.5 upbm affinity estimate (log intensity, higher = more binding, comparable within an allelic series).

Q: What about the binding signal [4] of the same sequence?
A: Its binding signal is 10.5 upbm affinity estimate (log intensity, higher = more binding, comparable within an allelic series).

Q: For ATACTTAG, which binding signal [1] is on record?
A: Its binding signal is 13.1 upbm affinity estimate (log intensity, higher = more binding, comparable within an allelic series).

Q: And the binding signal [2]?
A: Its binding signal is 10.4 upbm affinity estimate (log intensity, higher = more binding, comparable within an allelic series).

Q: Which binding signal [1] does the source give for CCCAAGGC here?
A: The binding signal was 9.12 upbm affinity estimate (log intensity, higher = more binding, comparable within an allelic series).

Q: And the binding signal [2]?
A: Its binding signal is 9.27 upbm affinity estimate (log intensity, higher = more binding, comparable within an allelic series).

Q: With AAATACTC as the sequence, how does the binding signal [1] read?
A: Its binding signal is 11.4 upbm affinity estimate (log intensity, higher = more binding, comparable within an allelic series).

Q: What about the binding signal [2] of the same sequence?
A: The binding signal was 9.88 upbm affinity estimate (log intensity, higher = more binding, comparable within an allelic series).

Q: With CTCTCATC as the sequence, how does the binding signal [1] read?
A: Its binding signal is 11.6 upbm affinity estimate (log intensity, higher = more binding, comparable within an allelic series).

Q: What about the binding signal [2] of the same sequence?
A: The binding signal was 9.79 upbm affinity estimate (log intensity, higher = more binding, comparable within an allelic series).

Q: What about the binding signal [3] of the same sequence?
A: The binding signal was 11.7 upbm affinity estimate (log intensity, higher = more binding, comparable within an allelic series).

Q: What about the binding signal [4] of the same sequence?
A: The binding signal was 11.9 upbm affinity estimate (log intensity, higher = more binding, comparable within an allelic series).

Q: How did the binding signal [1] turn out when AAGTACTG was run?
A: The binding signal was 12.7 upbm affinity estimate (log intensity, higher = more binding, comparable within an allelic series).

Q: What about the binding signal [2] of the same sequence?
A: Its binding signal is 10.3 upbm affinity estimate (log intensity, higher = more binding, comparable within an allelic series).
